The text below walks through data of PubChem BioAssay.

Assay [1] is described as follows: antimalarial activity against Dd2 strain (AID 2302;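 active = growth inhibition above 50% at the single 2 µM test dose, taken to imply half-maximal potency below 2 µM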;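 also: 0% = DMSO untreated growth and 100% = chloroquine plus artemisinin killed control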). Particulars: P. falciparum Dd2 in RBCs, LDH growth readout, 72 h; at 2 µM; stronger effect = higher value.
A short description of assay [2]: human hepatoma cell viability loss – ATP luminescence, cytotoxicity control for P. falciparum antimalarial project, primary screen (AID 2303;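 active = inhibition above 50%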;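 also: 0% = DMSO wells and 100% = digitonin-killed cells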). The following applies: HepG2 viability, 24-48 h, at 10 µM, stronger effect = higher value.
In assay [3] the target is L-lactate dehydrogenase (Plasmodium falciparum (isolate CDC / Honduras)) (UniProt Q27743). Put plainly: PfLDH activity inhibition – cell lysate, 3D7 strain, counter-screen for P. falciparum growth inhibition project (AID 2304).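 Also: 0% = vehicle and 100% = reference inhibitor.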 Particulars: P. falciparum 3D7 crude extract, LDH APAD/NBT absorbance; at 2 µM; stronger effect = higher value. For orientation: A counterscreen serves to expose hits that act by an unwanted route or on another target.

The nature of assay [4]: inhibition of 3D7 malaria parasite growth – strain 3D7 (AID 2306).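 Also: 0% = DMSO wells and 100% = chloroquine plus artemisinin control wells.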 The following applies: P. falciparum 3D7 erythrocytic growth, LDH absorbance, 72 h; at 2 µM; stronger effect = higher value.
Assay [5] addresses Calcium-dependent protein kinase 1 (Plasmodium falciparum (isolate 3D7)) (UniProt P62344). Put plainly: PfCDPK1 kinase inhibitors, biochemical, TCAMS library (AID 1159585; cut-off not given, nearly all actives have IC50 up to about 0.98 µM;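 also: inhibitors leave more ATP so luminescence rises with inhibition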). The following applies: recombinant PfCDPK1, Kinase-Glo ATP depletion luminescence. (In Kinase-Glo more light means more ATP remaining.)
In assay [6] the target is Plasmodium falciparum protein kinase 6 (PK6, PF3D7_1337100) (UniProt Q8IDW1). Put plainly: PfPK6 kinase inhibitors, biochemical, TCAMS library (AID 1159586). Particulars: recombinant PfPK6, Kinase-Glo ATP depletion luminescence.
Assay [7] deals with Protein kinase 7 (PK7), Plasmodium falciparum 3D7 (PF3D7_0213400) (UniProt Q7YTF7). The experiment in a line: inhibition of Plasmodium PK7 catalytic activity – biochemical, TCAMS antimalarial set, Kinase-Glo luminescence (AID 1159587). Particulars: recombinant PfPK7, Kinase-Glo ATP depletion luminescence.
Assay [8] addresses Calcium-dependent protein kinase 4 (Plasmodium falciparum (isolate 3D7)) (UniProt Q8IBS5). Put plainly: PfCDPK4 kinase inhibitors, biochemical, TCAMS library (AID 1159588; cut-off not given, nearly all actives have IC50 up to about 0.91 µM). Particulars: recombinant PfCDPK4, Kinase-Glo ATP depletion luminescence.

The term inhibition denotes the change of the read-out against control, counted positive when it falls.

A number with no mark means an inactive call. For part of these data: Results with a measured potency or affinity are listed apart. Active and inactive are the calls of the source. Unless noted, no rule for the calls is given here.

L-lactate dehydrogenase (Plasmodium falciparum (isolate CDC / Honduras)), sequence (Q27743 whole entry, looked up): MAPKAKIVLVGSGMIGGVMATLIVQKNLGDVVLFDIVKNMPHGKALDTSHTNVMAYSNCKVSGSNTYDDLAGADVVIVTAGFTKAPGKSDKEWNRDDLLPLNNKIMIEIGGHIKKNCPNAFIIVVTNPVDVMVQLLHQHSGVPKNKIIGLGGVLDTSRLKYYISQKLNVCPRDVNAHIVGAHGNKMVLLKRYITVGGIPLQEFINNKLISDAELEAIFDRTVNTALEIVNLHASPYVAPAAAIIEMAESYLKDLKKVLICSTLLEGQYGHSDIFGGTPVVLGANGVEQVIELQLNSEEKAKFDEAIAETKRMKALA
Calcium-dependent protein kinase 1 (Plasmodium falciparum (isolate 3D7)), sequence (P62344 whole entry, looked up): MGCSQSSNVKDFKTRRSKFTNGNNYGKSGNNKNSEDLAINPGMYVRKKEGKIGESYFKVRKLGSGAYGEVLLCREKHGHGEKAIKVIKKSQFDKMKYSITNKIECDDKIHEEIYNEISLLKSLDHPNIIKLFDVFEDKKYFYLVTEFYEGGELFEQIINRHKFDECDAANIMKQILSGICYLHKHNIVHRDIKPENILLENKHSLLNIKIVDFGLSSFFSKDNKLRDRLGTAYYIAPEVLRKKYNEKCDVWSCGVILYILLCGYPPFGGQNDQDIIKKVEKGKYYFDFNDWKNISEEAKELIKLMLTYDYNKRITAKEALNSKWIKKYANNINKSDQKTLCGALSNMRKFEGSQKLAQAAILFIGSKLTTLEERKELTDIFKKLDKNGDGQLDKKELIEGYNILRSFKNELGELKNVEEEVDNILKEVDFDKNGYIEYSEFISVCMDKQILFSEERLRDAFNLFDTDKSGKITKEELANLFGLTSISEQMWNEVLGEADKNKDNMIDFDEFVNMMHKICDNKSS
Protein kinase 7 (PK7), Plasmodium falciparum 3D7 (PF3D7_0213400), sequence (Q7YTF7 1-343): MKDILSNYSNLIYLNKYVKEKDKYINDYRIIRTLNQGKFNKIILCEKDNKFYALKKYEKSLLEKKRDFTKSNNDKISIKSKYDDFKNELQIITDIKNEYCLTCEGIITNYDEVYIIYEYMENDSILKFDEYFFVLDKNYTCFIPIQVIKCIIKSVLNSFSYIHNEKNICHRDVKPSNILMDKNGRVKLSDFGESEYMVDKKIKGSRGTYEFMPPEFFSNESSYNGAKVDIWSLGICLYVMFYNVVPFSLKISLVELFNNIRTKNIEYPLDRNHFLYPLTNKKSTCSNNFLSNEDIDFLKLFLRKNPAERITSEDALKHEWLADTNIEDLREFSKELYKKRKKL
Plasmodium falciparum protein kinase 6 (PK6, PF3D7_1337100), sequence (Q8IDW1 1-305): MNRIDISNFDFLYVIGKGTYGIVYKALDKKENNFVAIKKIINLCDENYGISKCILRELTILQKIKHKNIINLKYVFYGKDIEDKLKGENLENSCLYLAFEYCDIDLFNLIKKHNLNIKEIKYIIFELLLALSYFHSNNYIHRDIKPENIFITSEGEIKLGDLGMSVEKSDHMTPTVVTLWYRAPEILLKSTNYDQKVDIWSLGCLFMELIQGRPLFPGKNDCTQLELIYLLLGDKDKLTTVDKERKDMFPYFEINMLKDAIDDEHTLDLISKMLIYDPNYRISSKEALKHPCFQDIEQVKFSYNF
Calcium-dependent protein kinase 4 (Plasmodium falciparum (isolate 3D7)), sequence (Q8IBS5 whole entry, looked up): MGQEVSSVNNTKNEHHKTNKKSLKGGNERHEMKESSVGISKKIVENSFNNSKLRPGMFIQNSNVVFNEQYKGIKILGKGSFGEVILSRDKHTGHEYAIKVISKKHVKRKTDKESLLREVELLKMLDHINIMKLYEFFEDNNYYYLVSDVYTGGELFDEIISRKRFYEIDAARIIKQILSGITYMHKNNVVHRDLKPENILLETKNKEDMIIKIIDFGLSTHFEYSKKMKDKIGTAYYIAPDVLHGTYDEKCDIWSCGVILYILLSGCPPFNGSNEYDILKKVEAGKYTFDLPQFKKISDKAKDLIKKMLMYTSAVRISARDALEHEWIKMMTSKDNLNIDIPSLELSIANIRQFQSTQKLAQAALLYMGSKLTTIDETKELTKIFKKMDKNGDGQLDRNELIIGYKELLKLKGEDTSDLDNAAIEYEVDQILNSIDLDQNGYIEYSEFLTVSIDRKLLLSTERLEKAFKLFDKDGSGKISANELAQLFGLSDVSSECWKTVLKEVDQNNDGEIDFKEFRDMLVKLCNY

On to `CN1CCN(c2cc3c(cc2Cl)CCN3C(=O)Cc2ccc(Cl)c(NC(=O)Nc3cccc(C#N)c3)c2)CC1`, for which the growth inhibition was 40% in assay [1] and 99% (active) in assay [4]. Besides, the inhibition in assay [2] and in assay [3] was -1% throughout. For the same compound, the result in assay [5], in assay [6], in assay [7] and in assay [8] was inactive.

Consider `O=C(NCc1ccccc1)C1Cc2c([nH]c3ccc(Br)cc23)C2(CCN(Cc3ccccc3)CC2)N1` (centres undefined), for which the figures for the growth inhibition in assay [1] and in assay [4] were 70% (active) and 98% (active), respectively. Further, the inhibition was 15% in assay [2] and 1% in assay [3]. In addition, the outcome in assay [5], in assay [6], in assay [7] and in assay [8] was inactive.

Take `CN1CCN(CCCN(Cc2ccc(-c3ccc(CNC4CCCC4)cc3)cc2)C(=O)CCC2CCCC2)CC1`: the growth inhibition in assay [1] was 96% (active); in assay [4], 98% (active). Also, the figures for the inhibition in assay [2] and in assay [3] were 92% (active) and 2%, respectively. The outcome in assay [5], in assay [6], in assay [7] and in assay [8] was inactive.

On to `COc1ccc2nccc(N(C)CC3(O)CCN(CCc4ccc5c(c4)OCCO5)CC3)c2n1`, for which the growth inhibition in assay [1] is 96% (active); in assay [4], 100% (active). Also, the results for the inhibition in assay [2] and in assay [3] were 15% and -3%, respectively. Moreover, the result in assay [5], in assay [6], in assay [7] and in assay [8] was inactive.

Regarding `CCc1nc2c(cnn2CC)c(NC2CCOCC2)c1CNC(=O)N1CCOCC1`, the growth inhibition in assay [1] is 48%; in assay [4] it was 98% (active). Moreover, the inhibition in assay [2] is 0%; in assay [3] it was 4%. Further, the result in assay [5], in assay [6], in assay [7] and in assay [8] was inactive.

Take `CCCCCCc1c(C)[nH]c2cc(OC)ccc2c1=O`: the growth inhibition in assay [1] and in assay [4] was 97% (active) in each case. In addition, the inhibition is 10% in assay [2] and 3% in assay [3]. Further, the outcome in assay [5], in assay [6], in assay [7] and in assay [8] was inactive.

As to `Cc1ccc(-c2nc3ccc(C(=O)NC4CCC(N5CCCc6ccc(C#N)cc6C5)CC4)cc3[nH]2)cc1` (centres undefined), the figures for the growth inhibition in assay [1] and in assay [4] were 49% and 101% (active), respectively. Moreover, the inhibition in assay [2] is 23%; in assay [3], -2%. In addition, the result in assay [5], in assay [6], in assay [7] and in assay [8] was inactive.

Take `O=C(Nc1cccc(CN2CCCN(Cc3cccc(O)c3)CC2)c1)c1ccc(Cl)c(Cl)c1`: the growth inhibition in assay [1] is 79% (active); in assay [4], 102% (active). The inhibition was 25% in assay [2] and 2% in assay [3]. Moreover, the result in assay [5], in assay [6], in assay [7] and in assay [8] was inactive.

For `CC(C)(C)c1ccc(S(=O)(=O)Nc2cc(Cl)ccc2Cn2ccc(N3CCNCC3)nc2=O)cc1`, the growth inhibition in assay [1] was 74% (active); in assay [4] it was 95% (active). The values for the inhibition in assay [2] and in assay [3] were -9% and 2%, respectively. Moreover, the outcome in assay [5], in assay [6], in assay [7] and in assay [8] was inactive.

For the compound `CS(=O)(=O)N(CC(O)Cn1c2ccc(Cl)cc2c2cc(Cl)ccc21)c1ccccc1` (centres undefined), the growth inhibition is 98% (active) in assay [1] and 101% (active) in assay [4]. Also, the inhibition was 2% in assay [2] and 0% in assay [3]. For the same compound, the outcome in assay [5], in assay [6], in assay [7] and in assay [8] was inactive.

In the case of `CCC(=O)OC(CCN(CC)CC)(c1ccccc1)c1ccccc1`, the growth inhibition was 6% in assay [1] and 98% (active) in assay [4]. The inhibition in assay [2] is 30%; in assay [3], 4%. Also, the result in assay [5], in assay [6], in assay [7] and in assay [8] was inactive.

Take `CN1CCC(N2CCN(Cc3cccc(-c4cccc(-c5nc6ccccc6[nH]5)c4)c3)CC2)CC1`: the growth inhibition in assay [1] and in assay [4] was 100% (active) in each case. Moreover, the inhibition in assay [2] is 19%; in assay [3], -1%. The outcome in assay [5], in assay [6], in assay [7] and in assay [8] was inactive.

As for `NC1CCN(Cc2cccc(-c3cccc(-c4nc5ccccc5[nH]4)c3)c2)C1` (centres undefined), the growth inhibition is -2% in assay [1] and 100% (active) in assay [4]. Besides, the inhibition in assay [2] was 14%; in assay [3], -3%. In addition, the outcome in assay [5], in assay [6], in assay [7] and in assay [8] was inactive.

In the case of `NC1=NC(c2ccccc2)(c2ccccc2)C(=O)N1CCOc1ccccc1`, the growth inhibition was 57% (active) in assay [1] and 90% (active) in assay [4]. The inhibition is 42% in assay [2] and 0% in assay [3]. Further, the result in assay [5], in assay [6], in assay [7] and in assay [8] was inactive.

With `CCNc1cc(C(=O)N[C@@H](Cc2ccccc2)[C@H](O)CNCCc2cccc(C(F)(F)F)c2)cc(N2CCCC2=O)c1`, the growth inhibition is 93% (active) in assay [1] and 96% (active) in assay [4]. Moreover, the results for the inhibition in assay [2] and in assay [3] were 7% and 1%, respectively. Besides, the result in assay [5], in assay [6], in assay [7] and in assay [8] was inactive.

Take `Cc1[nH]c(C)c(-c2ccc(Oc3ccc(Cl)cc3)cc2)c(=O)c1Br`: the growth inhibition was 96% (active) in assay [1] and 97% (active) in assay [4]. The inhibition in assay [2] is 12%; in assay [3], -4%. Moreover, the outcome in assay [5], in assay [6], in assay [7] and in assay [8] was inactive.

In the case of `O=C(N[C@H]1CCN(Cc2ccc(OCCN3CCNCC3)c3ccccc23)C1)c1ccc(Cl)c(Cl)c1`, the growth inhibition is 99% (active) in assay [1] and 100% (active) in assay [4]. Further, the results for the inhibition in assay [2] and in assay [3] were 53% (active) and -2%, respectively. Besides, the result in assay [5], in assay [6], in assay [7] and in assay [8] was inactive.

Take `CNCc1ccc(CN(C)c2nc(N)c3cc(OC)c(OC)cc3n2)cc1`: the growth inhibition in assay [1] was 3%; in assay [4] it was 96% (active). The inhibition was 12% in assay [2] and 5% in assay [3]. Besides, the outcome in assay [5], in assay [6], in assay [7] and in assay [8] was inactive.
